Source: PubChem (several laboratories)
KKLEB cytotox: cytotoxicity in KKLEB CF airway cells, primary screen, cytotoxicity control for CF NF-kB inhibitor project, cell-based, uHTS, fluorescence assay plates. activity change (cytotoxicity), % at 5 µM. 360,000 compounds, 0.36% hits. AID 602141, 2011. KKLEB CF airway cells viability, ATPlite luminescence, overnight; stronger effect = lower value; cells stimulated with P. aeruginosa culture filtrate;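 active = corrected activity change at or below -50% at 5 µM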
HIF-2a inh: HIF-2a reporter inhibitors, primary screen, luminescence, 786-0 RCC cells. inhibition, % at 18.8 µM. 360,000 compounds, 0.72% hits. 786-0 RCC cells HIF-2a reporter, luciferase luminescence, overnight;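 active = inhibition of the luminescence signal of 40% or more relative to plate controls, in a single-dose primary screen at 18.75 µM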
MITF TRPM1 inh: inhibitors of MITF-dependent TRPM1 promoter reporter, primary screen, cell-based, SK-MEL-5, single point, luciferase; SK-MEL-5 TRPM1 promoter luciferase, 24 h; inhibition, % at 12.5 µM; 330,000 compounds, 0.83% hits; AID 488899, 2010;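 active = mean inhibition across replicates of 60% or more, whatever share of single replicates reaches that level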
Peg3 prom inh: Peg3 promoter-driven luciferase inhibitors, primary screen, cell-based, HeLa, luciferase luminescence; HeLa PEG-Prom luciferase reporter, overnight; 360,000 compounds, 1.7% hits; inhibition, % at 20 µM; AID 588405, 2011;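 active = inhibition of at least 50% at 20 µM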
CF NFkB block: inhibitors of PAF-induced NF-kB signaling, primary screen, cell-based, GFP fluorescence, uHTS; KKLEB NF-kB-GFP reporter, GFP fluorescence overnight; 360,000 compounds, 0.86% hits; inhibition, % at 5 µM;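 active = at least 50% inhibition at 5 µM, scaled per plate between neutral and stimulator controls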;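 note: PAF is a Pseudomonas aeruginosa culture filtrate used as stimulus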
LMP1 NFkB inh: EBV LMP1-driven NF-kappaB luciferase reporter inhibitors, primary screen, cell-based, luminescence, single point; LMP1-induced NF-kappaB luciferase reporter cells; inhibition, % at 12.5 µM; 350,000 compounds, 0.69% hits; in the data active = inhibition above about 41%
Mdm2 MdmX conf: retested Mdm2-MdmX interaction blockers, confirmation, cell-based, luminescence, single concentration, set 2; shares compounds with HIF-2a inh; SaOS-2 split-luciferase Mdm2/MdmX complementation; inhibition, % at 8 µM; 740 compounds, 99% hits;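 active = mean inhibition of the luminescence signal across two replicates at or above 26 percent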
Target sequence (O15151 whole entry, looked up): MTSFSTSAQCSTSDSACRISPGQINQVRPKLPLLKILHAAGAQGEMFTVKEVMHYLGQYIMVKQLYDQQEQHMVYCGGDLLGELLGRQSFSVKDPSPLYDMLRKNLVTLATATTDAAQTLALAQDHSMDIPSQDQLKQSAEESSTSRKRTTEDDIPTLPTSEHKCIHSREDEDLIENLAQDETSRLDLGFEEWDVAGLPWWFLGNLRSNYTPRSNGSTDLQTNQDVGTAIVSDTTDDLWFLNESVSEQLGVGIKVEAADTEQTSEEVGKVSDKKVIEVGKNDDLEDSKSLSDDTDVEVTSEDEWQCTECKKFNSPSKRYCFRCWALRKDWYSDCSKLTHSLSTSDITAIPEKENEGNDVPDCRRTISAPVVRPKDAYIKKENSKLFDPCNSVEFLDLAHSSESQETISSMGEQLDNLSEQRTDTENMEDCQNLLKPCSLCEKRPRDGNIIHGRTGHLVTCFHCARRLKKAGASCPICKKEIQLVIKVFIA
Target sequence (Q00987 whole entry, looked up): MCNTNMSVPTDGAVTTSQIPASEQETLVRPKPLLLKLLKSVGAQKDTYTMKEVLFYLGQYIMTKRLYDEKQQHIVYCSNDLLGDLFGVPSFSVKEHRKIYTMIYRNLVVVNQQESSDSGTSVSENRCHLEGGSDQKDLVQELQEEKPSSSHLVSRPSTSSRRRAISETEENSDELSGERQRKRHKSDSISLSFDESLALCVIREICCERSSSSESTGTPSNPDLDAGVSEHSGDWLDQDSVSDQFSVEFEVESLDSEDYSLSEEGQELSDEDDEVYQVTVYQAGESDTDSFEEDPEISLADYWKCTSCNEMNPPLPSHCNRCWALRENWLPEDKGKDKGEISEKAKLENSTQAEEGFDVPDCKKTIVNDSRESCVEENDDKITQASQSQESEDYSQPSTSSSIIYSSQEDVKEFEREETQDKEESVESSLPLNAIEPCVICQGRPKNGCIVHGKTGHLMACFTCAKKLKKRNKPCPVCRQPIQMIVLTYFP
HIF-2a conf: HIF-2a reporter inhibitor retest, confirmation, luminescence, 786-0 RCC cells | shares compounds with HIF-2a inh | HIF-2a luciferase reporter luminescence, overnight | inhibition, % at 18.8 µM | 1,800 compounds, 56% hits | AID 651580, 2012;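 active = mean inhibition across four replicates of at least 40 percent at the single tested concentration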
HIF-1a cs: HIF-1a luciferase reporter signal reduction – MiaPaCa-2 cells, single concentration, counter-screen for HIF-2a inhibitor project, confirmation. shares compounds with HIF-2a inh. MiaPaCa-2 HIF-1a luciferase reporter, desferoxamine, overnight. inhibition, % at 18.8 µM. 1,800 compounds, 72% hits;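 active = mean inhibition of the reporter signal across four replicates at the single tested dose of 50% or more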
Numbers stand for hits. Most compounds without a hit are left out; they make up all but 3% or so of the library.

How did COc1cc([N+](=O)[O-])c2ncccc2c1[N+](=O)[O-] do in these assays?
KKLEB cytotox: inactive; HIF-2a inh: 43; Peg3 prom inh: inactive; CF NFkB block: inactive; HIF-2a conf: inactive; HIF-1a cs: 78

How did CC(=O)N1CCC(N2CCCC(C(=O)c3cccc(Cl)c3)C2)CC1 (stereo not given) do in these assays?
KKLEB cytotox: inactive; HIF-2a inh: inactive; MITF TRPM1 inh: inactive; Peg3 prom inh: inactive; CF NFkB block: inactive; LMP1 NFkB inh: inactive

How did C=C1C(=O)OC2C1CCC(C)C1(O)C=CC(=O)C21C (stereo not given) do in these assays?
KKLEB cytotox: inactive; HIF-2a inh: 47; MITF TRPM1 inh: 75; Peg3 prom inh: 106; CF NFkB block: inactive; LMP1 NFkB inh: inactive; HIF-2a conf: inactive; HIF-1a cs: 99

How did Cc1cc([N+](=O)[O-])c2ccccc2[n+]1[O-] do in these assays?
KKLEB cytotox: inactive; HIF-2a inh: 48; MITF TRPM1 inh: 78; Peg3 prom inh: 108; CF NFkB block: inactive; LMP1 NFkB inh: 90; Mdm2 MdmX conf: 103

How did C[C@H]1CC[C@@H]2[C@@H](C)[C@H]3[C@H](C[C@H]4[C@@H]5CC=C6C[C@@H](O[C@@H]7O[C@H](CO)[C@H](O)[C@H](O[C@@H]8O[C@H](CO)[C@@H](O)[C@H](O)[C@H]8O)[C@H]7O[C@@H]7O[C@@H](C)[C@H](O)[C@@H](O)[C@H]7O)CC[C@]6(C)[C@H]5CC[C@]34C)N2C1 do in these assays?
KKLEB cytotox: inactive; HIF-2a inh: 87; MITF TRPM1 inh: inactive; Peg3 prom inh: inactive; CF NFkB block: inactive; LMP1 NFkB inh: inactive; HIF-2a conf: inactive; HIF-1a cs: 68

Results for CC(=O)O[C@H]1C[C@@H]2OC3C=C(C)CCC3(C)[C@@]1(C)[C@@]21CO1 (stereo not given in full) ?
KKLEB cytotox: inactive; HIF-2a inh: 48; MITF TRPM1 inh: 66; Peg3 prom inh: 96; CF NFkB block: 90; LMP1 NFkB inh: 91; HIF-2a conf: 64; HIF-1a cs: 102

What do the screens show for `CC1CCC[C@H](O)CCCCCc2cc(O)cc(O)c2C(=O)O1` (stereo not given in full)?
KKLEB cytotox: inactive; HIF-2a inh: inactive; MITF TRPM1 inh: inactive; Peg3 prom inh: inactive; CF NFkB block: inactive; LMP1 NFkB inh: inactive

How did C=C1C(=O)[C@@]23C[C@H]4[C@@H]5[C@@]6(C)CCC[C@@]57[C@@H]2[C@@H](O)[C@@H]1C[C@H]3[C@H]7N4C6 do in these assays?
KKLEB cytotox: inactive; HIF-2a inh: 69; Peg3 prom inh: 93; CF NFkB block: 74; LMP1 NFkB inh: inactive; Mdm2 MdmX conf: 101

Results for CC1CCC/C=C/C2CC(O)CC2C(O)/C=C/C(=O)O1 (stereo not given) ?
KKLEB cytotox: -60; HIF-2a inh: 46; MITF TRPM1 inh: 85; Peg3 prom inh: 60; CF NFkB block: 79; LMP1 NFkB inh: inactive; Mdm2 MdmX conf: 103; HIF-2a conf: inactive; HIF-1a cs: 78

How did COc1cc2c(cc1/C=C/[N+](=O)[O-])OCO2 do in these assays?
KKLEB cytotox: inactive; HIF-2a inh: 71; MITF TRPM1 inh: 79; Peg3 prom inh: 110; CF NFkB block: inactive; LMP1 NFkB inh: inactive; HIF-2a conf: 79; HIF-1a cs: 98

How did CN(C)C(=O)O/N=C(\N)COc1ccc(C(C)(C)C)cc1 do in these assays?
KKLEB cytotox: inactive; HIF-2a inh: 60; MITF TRPM1 inh: inactive; Peg3 prom inh: 107; CF NFkB block: inactive; LMP1 NFkB inh: inactive; Mdm2 MdmX conf: 103; HIF-2a conf: inactive; HIF-1a cs: inactive

What do the screens show for `O=C(COC(=O)c1cc(Br)cc(Br)c1O)NC12CC3CC(CC(C3)C1)C2`?
KKLEB cytotox: inactive; HIF-2a inh: inactive; Peg3 prom inh: inactive; CF NFkB block: inactive

Results for C[C@H]1CCC/C=C/C2C[C@H](O)CC2[C@H](O)/C=C/C(=O)O1 (stereo not given in full) ?
KKLEB cytotox: inactive; HIF-2a inh: 68; MITF TRPM1 inh: 80; Peg3 prom inh: 55; CF NFkB block: 81; LMP1 NFkB inh: inactive; Mdm2 MdmX conf: 103

What do the screens show for `CCc1ccc(NC2=NCCCS2)cc1`?
KKLEB cytotox: inactive; HIF-2a inh: inactive; MITF TRPM1 inh: inactive; Peg3 prom inh: inactive; CF NFkB block: inactive; LMP1 NFkB inh: inactive

How did COC(=O)CC1(CC(=O)OC)C(=O)N(c2ccccc2)C(=O)N(c2ccccc2)C1=O do in these assays?
KKLEB cytotox: inactive; HIF-2a inh: inactive; MITF TRPM1 inh: inactive; Peg3 prom inh: inactive; CF NFkB block: inactive; LMP1 NFkB inh: inactive

Results for COc1cc([N+](=O)[O-])c2nc(C)ccc2c1[N+](=O)[O-] ?
KKLEB cytotox: inactive; HIF-2a inh: inactive; MITF TRPM1 inh: inactive; Peg3 prom inh: inactive; CF NFkB block: inactive; LMP1 NFkB inh: inactive

Results for Cc1cccc(OP(=O)(NCc2ccccc2)Oc2cccc(C)c2)c1 ?
KKLEB cytotox: inactive; HIF-2a inh: 68; MITF TRPM1 inh: inactive; Peg3 prom inh: inactive; CF NFkB block: inactive; LMP1 NFkB inh: inactive; HIF-2a conf: inactive; HIF-1a cs: 80

What do the screens show for `CC1=NN=C(c2ccc(N)cc2)c2cc3c(cc2C1)OCO3`?
KKLEB cytotox: inactive; HIF-2a inh: inactive; MITF TRPM1 inh: inactive; Peg3 prom inh: inactive; CF NFkB block: inactive; LMP1 NFkB inh: inactive

Results for COC(=O)C1=C(c2cccc(C#N)c2)C[C@@H]2CC[C@H]1N2C(=O)NC(C)C ?
KKLEB cytotox: inactive; HIF-2a inh: inactive; MITF TRPM1 inh: inactive; Peg3 prom inh: inactive; CF NFkB block: inactive; LMP1 NFkB inh: inactive

What do the screens show for `O=C1C(Cc2cnc[nH]2)NC(=S)N1c1ccccc1` (stereo not given)?
KKLEB cytotox: inactive; HIF-2a inh: inactive; MITF TRPM1 inh: inactive; Peg3 prom inh: inactive; CF NFkB block: inactive
